Bioassay records deposited in PubChem BioAssay by Sanford-Burnham Center for Chemical Genomics.
CYP2C19 activ = cytochrome P450 2C19 (human) activation; P33261; recombinant CYP2C19, luciferin-H EGE luminescence; stronger effect = higher value; 0 = fully inhibited enzyme, 1 = untreated enzyme; activation factor at 5 µM; 96,000 tested, under 10 active; AID 1025;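 active = activation factor of at least 2 at 5 µM in the primary screen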;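 also: 0 = wells with 2.5 mM tranylcypromine and 1 = vehicle-only wells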
Target sequence (P33261 whole entry, looked up): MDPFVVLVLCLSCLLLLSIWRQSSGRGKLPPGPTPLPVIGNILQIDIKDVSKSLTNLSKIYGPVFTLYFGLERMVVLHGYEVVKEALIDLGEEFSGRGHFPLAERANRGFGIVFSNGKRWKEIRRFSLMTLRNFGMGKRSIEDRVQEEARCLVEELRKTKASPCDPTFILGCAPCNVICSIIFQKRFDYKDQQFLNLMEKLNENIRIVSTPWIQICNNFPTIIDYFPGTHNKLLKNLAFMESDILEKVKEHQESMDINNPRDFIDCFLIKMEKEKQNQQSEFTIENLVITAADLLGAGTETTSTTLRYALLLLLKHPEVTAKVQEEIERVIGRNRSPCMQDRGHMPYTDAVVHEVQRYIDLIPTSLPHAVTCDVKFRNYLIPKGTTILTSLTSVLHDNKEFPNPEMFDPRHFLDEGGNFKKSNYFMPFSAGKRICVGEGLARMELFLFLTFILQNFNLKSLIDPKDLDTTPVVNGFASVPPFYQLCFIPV
CYP2C9 activ = CYP2C9 (human) activation; P11712; recombinant CYP2C9, luciferin-H conversion, luminescence; stronger effect = higher value; factor 1 = untreated enzyme, 0 = blocked; activation factor at 5 µM; 1.4% of 96,000 active;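 active = activation factor of 2 or more for CYP2C9 at a 5 µM dose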;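 also: 0 = sulfaphenazole-blocked wells and 1 = vehicle-only wells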
Pyk2 oligo antag = antagonists of human Pyk2 oligomerization. Q14289. Q293 cells, Pyk2 FERM NanoBiT luminescence; stronger effect = lower value. z-score (the deposit names both 25 µM and 10 µM). 0.83% of 99,000 active;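 active = Z-score of -3 or lower, scaled per plate to the spread of control and sample wells; inactive = z-score above -3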;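 also: negative z-score means lost luminescence so less FERM oligomerization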
CYP2C9 inh = inhibitors of human CYP2C9. P11712. CYP2C9 Supersomes, luciferin-H conversion, luminescence. inhibition, % at 5 µM. 20% of 96,000 active. AID 777;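 active = blocking of liver enzyme CYP2C9 beyond about 50% at 5 µM, limit read from the data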
CYP2C19 inhib = blocks human cytochrome P450 2C19 | CYP2C19 Supersomes, luciferin-H EGE luminescence, 30 min | inhibition, % at 5 µM | 21% of 96,000 active | AID 778;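 active = CYP2C19 inhibition above a set limit at 5 µM in the primary screen, cut at about 50% in these data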;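 also: plate controls were negative control wells for no effect and 2.5 mM tranylcypromine positive control for full effect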
An asterisk follows results filed as active; x = no result shown. This is a sample that favours compounds with a hit; in the whole collection about 28% have one here.

SMILES	CYP2C19 activ	CYP2C9 activ	Pyk2 oligo antag	CYP2C9 inh	CYP2C19 inhib
O=C(CSc1nc(C2CC2)nc2ccccc12)N1c2ccccc2Sc2ccccc21	0.6	0	0.18	97*	44
CC1CCN(c2cc(N3CCC(C)CC3)c([N+](=O)[O-])cc2/C=C(\C#N)c2nn(-c3ccccc3)c(N)c2C#N)CC1	0.5	0.2	-0.95	81*	51*
Cc1ccc(C2CC(c3ccc(Cl)cc3)=NNC2=O)cc1 (stereo not drawn)	0.2	0.6	-0.94	38	85*
Cc1cc(C)c(C#N)c(SCC(=O)N2CCCCC2)n1	0.5	1.4	1.2	-36	54*
CCCOc1ccc(Cn2cnc3ccccc32)cc1	0.4	0.1	-1.9	87*	65*
CC(C)(C)c1ccc(-c2nnc(SCCN3C(=O)c4ccccc4C3=O)o2)cc1	0.2	0.2	0.95	84*	78*
COc1ccc(CNC(=O)c2cnc3cc(C)ccn3c2=O)cc1	0.4	0.8	x	20	62*
COc1ccccc1C1=NOC(COC(=O)c2ccc3ccccc3n2)C1 (stereo not drawn)	0.7	2.2*	0.04	-121	35
O=c1[nH]c(CN2CCN(C/C=C/c3ccccc3)CC2)nc2ccccc12	0.7	0.8	-0.55	18	27
COc1ccc(-c2coc3cc4oc(=O)cc(C)c4cc23)cc1F	0.4	0.9	-0.45	11	58*
O=C(c1ccco1)N1CCN(S(=O)(=O)c2ccc3c(c2)CCN3C(=O)C2CC2)CC1	0.3	0.7	0.31	26	69*
O=C(CCCn1c(=O)c2sccc2n(CC(=O)NCc2ccco2)c1=O)NCc1ccco1	0.9	0.8	0.14	20	8
C=CCn1c(-c2ccc(S(=O)(=O)N3CCOCC3)cc2)csc1=Nc1ccccc1	0.8	0.9	0.9	7	23
CCC(=O)Nc1ccnc(-c2cccnc2)n1	0.4	0.8	0.53	22	65*
Cc1ccc(S(=O)(=O)Cc2ccc(C(=O)O)o2)cc1	1	0.6	-0.23	37	-3
COc1ccc(C2NC(=O)NC(O)(C(F)(F)F)C2C(=O)c2ccccc2)cc1OC (stereo not drawn)	0.9	0.8	-0.46	18	9
O=C(Nc1ccc(N2CCOCC2)cc1)c1cn2ccccc2n1	0.4	0.7	1.3	34	60*
CC(C)N(Cc1nc(-c2ccccc2)no1)C(=O)C1CCCCC1	0.2	0.2	-0.57	81*	85*
CCOc1cc(S(=O)(=O)N2CCOCC2)ccc1F	0.4	1.4	0.39	-41	57*
O=C(/C=C/c1ccccc1)NNC(=O)c1cccnc1	1	0.9	0.1	13	5
COc1ccccc1C(=O)NCC(c1cccnc1)N(C)C (stereo not drawn)	0.7	0.5	-0.48	50*	35
CC1CCCCN1C(=O)c1cnn2c(C(F)(F)F)cc(-c3ccco3)nc12 (stereo not drawn)	0.6	0.8	0.72	22	44
O=C(c1ccco1)N1CCN(C(c2ccccc2F)c2nnnn2CC2CCCO2)CC1 (stereo not drawn)	0.8	0.3	3.3	71*	24
Cc1ccccc1NC(=O)c1c(O)c2cccc3c2n(c1=O)CCC3	1	0.9	x	6	1
CCOc1ccccc1OCC(=O)Nc1nnc(COC)s1	x	x	-0.79	x	x
SMILES	CYP2C19 activ	CYP2C9 activ	Pyk2 oligo antag	CYP2C9 inh	CYP2C19 inhib
COc1cccc(Nc2ncccc2C(=O)Nc2ccccc2)c1	0.8	0.7	-1.1	25	22
CCCCn1c(NCc2ccccc2NS(=O)(=O)c2ccc(C)cc2)nc2ccccc21	0.8	0.5	-0.36	50*	21
COc1ccc(CCNS(=O)(=O)c2ccc3c(c2)OCCO3)cc1	0.2	0.8	-1.4	24	76*
CCCc1[nH]nc2c1C(c1ccncc1)C(C#N)=C(N)O2 (stereo not drawn)	0.6	0.6	0.1	44	35
COc1c(S(=O)(=O)n2nc(C)cc2C)ccc(Cl)c1Cl	0.5	2.3*	-0.52	-132	52*
CCSc1nnc(NC(=O)CSc2nc(CC)nc3c2c(=O)n(C)c(=O)n3C)s1	0.7	0.7	x	28	29
c1ccc(-n2cccc2CNC2CCCCC2)cc1	0.7	1.1	x	-14	29
Cc1ccccc1C(=O)N1CCN(c2ccc(NC(=O)CSc3ccc(Cl)cc3)cc2)CC1	0.7	0.6	-0.66	45	27
CCC(C)C(=O)Nc1ncc2c(n1)CC(c1cccs1)CC2=O (stereo not drawn)	0.9	0.7	0.44	29	14
O=S(=O)(c1cccc(-c2nnc(SCc3nc4ccccc4s3)o2)c1)N1CCOCC1	0.5	0.5	-1.3	50	51*
Cc1ccc(NC(=O)CCn2nc(C)cc2C)c(C)c1	0.5	1	-0.45	-2	53*
